KDM4E inh: inhibitors of human JMJD2E histone demethylase | JMJD2E catalytic domain, FDH-coupled NADH fluorescence (FDH is formaldehyde dehydrogenase) | Potency, µM (series often up to 57.1 µM), most hits filed as inhibitors | 230,000 compounds, 1.6% hits | AID 2147; further: nearly all actives have a fitted effect of over 50% in size
ALDH1A1 block: ALDH1A1 (human) enzyme inhibition | P00352 | Purified ALDH1A1, NADH fluorescence, propionaldehyde substrate | Potency, µM (titrated, usually from 75.3 µM), hits mostly inhibitors | 220,000 compounds, 7.3% hits | AID 1030
Target sequence (P00352 whole entry, looked up): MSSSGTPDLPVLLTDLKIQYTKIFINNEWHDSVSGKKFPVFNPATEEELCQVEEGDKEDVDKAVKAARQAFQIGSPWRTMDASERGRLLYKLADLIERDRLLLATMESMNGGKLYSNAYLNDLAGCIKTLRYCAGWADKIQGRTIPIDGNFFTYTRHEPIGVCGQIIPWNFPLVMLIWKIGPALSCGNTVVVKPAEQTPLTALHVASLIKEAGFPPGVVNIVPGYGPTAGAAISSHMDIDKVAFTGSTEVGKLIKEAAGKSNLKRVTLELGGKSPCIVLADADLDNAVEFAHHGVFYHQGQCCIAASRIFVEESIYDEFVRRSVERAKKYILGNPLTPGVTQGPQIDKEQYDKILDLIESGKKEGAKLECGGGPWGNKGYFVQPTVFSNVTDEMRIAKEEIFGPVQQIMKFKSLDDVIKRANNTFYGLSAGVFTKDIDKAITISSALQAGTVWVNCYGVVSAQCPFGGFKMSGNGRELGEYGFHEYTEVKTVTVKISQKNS
PNC inhibitor: inhibitors of perinucleolar compartment assembly | PC3M PTB-GFP, PNC prevalence imaging, 16 h; active compounds read low | 140,000 compounds, 3.1% hits | activity change (PNC), negative = inhibition, % at 10 µM;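 active means readout at or below -70, meaning at least 70% loss of cells showing the perinucleolar compartment, a nuclear body marking cancer cells; inconclusive means readout between -30 and a set limit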
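PC3M cells stably expressing PTB-GFP, 750–1000 cells/well, treated 16 h at 37 °C with compound (23 nl of library stock), in duplicate. After paraformaldehyde fixation and Hoechst stain, imaged at 20x; PNC prevalence scored by image analysis.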
HPGD block: inhibitors of human 15-hydroxyprostaglandin dehydrogenase (HPGD) | Potency, µM, most hits filed as inhibitors | 150,000 compounds, 4.3% hits | purified HPGD, NADH fluorescence kinetic, PGE2 substrate
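20 nM HPGD preincubated 15 min at room temperature with compound in 50 mM Tris-HCl pH 8, 0.01% Tween 20. Started with 1 mM NAD+ and 30 uM prostaglandin E2; NADH fluorescence (360/450 nm) read 5 times over 30-s intervals, last minus first.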
Numbers stand for hits; - = inactive; ? = inconclusive; . = no result shown; ! = a repeat was not active; [ ] = another dose, or the depositor's remark. The list is not random: actives were taken first. Their share in the collection is about 11%. Unless noted, the call rests on the fitted dose curve; in most records, active means well fitted inhibition curve with a large enough effect (not every such curve was filed as active); inconclusive means small, poorly fitted or top-dose-only effect, or another doubt; inactive means no such curve, though single readings can be large or run the other way.

SMILES	KDM4E inh	ALDH1A1 block	PNC inhibitor	HPGD block
O=[N+]([O-])c1ccc(CSc2ncnc3c2ncn3[C@@H]2O[C@H](CO)[C@H](O)[C@H]2O)cc1	-	-	.	-
O=C1NC2(CCCCC2)C(=O)N1/N=C/c1ccc(O)cc1O	-	?	-	?
Oc1ccc(Cl)cc1-c1cc(-c2cccc(Br)c2)n[nH]1	-	-	-	3.16µM
COc1cccc(S(=O)(=O)Nc2ccc(C(=O)N3CCN(C(=O)c4ccco4)CC3)cc2)c1	-	18µM	-	-
Cc1ccccc1CS(=O)(=O)c1ccc(C(=O)N2CCC(C)CC2)cc1[N+](=O)[O-]	-	-	.	.
Oc1ccccc1-c1cc(-c2ccccc2)no1	-	-	?	1.6µM
CC(=O)CSc1ccc(C(=O)O)cn1	-	-	-	-
Cc1c(NC(=O)CN2C(=O)c3cccc4cccc2c34)c(=O)n(-c2ccccc2)n1C	-	?	-	-
CC1CCN(S(=O)(=O)c2ccc(NC(=S)NC(=O)c3ccc(Cl)cc3)cc2)CC1	-	4µM	-	-
O=c1c(Br)c(Br)cnn1-c1ccccc1	-	7.1µM	.	.
CS(=O)(=O)N1CCN(c2ccc([N+](=O)[O-])cc2F)CC1	-	3.2µM	.	.
C=C1CC[C@H](O)C/C1=C/C=C1\CCC[C@]2(C)C([C@H](C)CCCC(C)(C)O)CC[C@@H]12 (some centres undefined)	.	-	.	.
O=C1c2ccccc2C(=O)N1Cc1ccc2c(c1)OCO2	-	-	-	-
O=C(O)c1ccc(-n2nnnc2SCc2ccccc2F)cc1	-	?	-	16µM
CCOc1ccc(NC(=O)CSc2nnc(-c3ccccn3)n2N)cc1	-	11µM	?	-
CNc1nc(Sc2cccc(C(F)(F)F)c2)cc(C(F)(F)F)n1	?	-	-	?
CCc1nnc(NS(=O)(=O)c2ccc(N=Cc3c(C)[nH]n(-c4ccc(Cl)cc4)c3=O)cc2)s1	-	?	-	?
Cc1ccc(C2C(C(=O)c3sc(C)nc3C)=C(O)C(=O)N2CCN(C)C)o1 (centres undefined)	-	?	-	-
COC(=O)[C@@]1(Cc2ccc(OC)cc2)[C@H]2c3cc(C(=O)N(C)C)n(Cc4ccc(C(F)(F)F)nc4)c3C[C@H]2CN1C(=O)c1ccccc1	-	-	.	-
O=S(=O)(NCCc1ccc2c(c1)OCCO2)c1cccs1	-	-	-81.3	-
Cc1ccc(NC(=O)C(C)Sc2nnc(-c3cccnc3)n2-c2ccccc2)cc1 (centres undefined)	-	-	?	14µM
Cc1ccc(-c2nnn(CC(=O)N(Cc3cccs3)C(C(=O)NC3CCCC3)c3ccco3)n2)o1 (centres undefined)	-	22µM	-	-
COc1ccc(C(=O)c2ccccc2)c(O)c1	-	31.6µM!	-	15.8µM!
Cc1ccc(-c2nn(C)c(=O)c3ccccc23)cc1CNC(=O)c1ccccc1	-	-	.	.
COCCN1CCN(Cc2nc(Cc3ccc(OC)c(OC)c3)no2)CC1	-	-	.	.
SMILES	KDM4E inh	ALDH1A1 block	PNC inhibitor	HPGD block
O=C(NC1CCCC1)C(c1cccs1)N(Cc1ccco1)C(=O)Cn1nnc(-c2cccs2)n1 (centres undefined)	-	-	?	-
O=C(CN1CCOCC1)N1CCN(c2nnc(-c3ccccc3)c3ccccc23)CC1	-	13µM	-	-
O=c1[nH]cnc2c([N+](=O)[O-])cccc12	-	-	-	-
O=C1CC(N2CCN(Cc3ccc4c(c3)OCO4)CC2)C(=O)N1c1cccc(Cl)c1 (centres undefined)	-	?	-	-
CCCCNC(=S)NNC(=O)c1cccnc1	-	-	-87	-
CCCn1c(C)nc2c(NCC3CCCN3CC)nc(C)nc21 (centres undefined)	-	-	.	-
Cc1nn(C)c(C)c1/C=N/O	-	-	-	-
O=c1[nH]ncn1-c1ccc(Br)cc1	-	-	.	.
COc1ccc(-n2c(SCC(=O)N3CCCC(C)C3)nnc2-c2cccnc2)cc1 (centres undefined)	-	?	-	.
O=C(NCC1CCCO1)c1nc2c(nnn2Cc2ccccc2Cl)c(=O)[nH]1 (centres undefined)	-	-	-	13µM
Oc1ccc2cc(Br)ccc2c1CN1CCCC1	-	-	.	.
CC(C)N(C(=O)CSc1nnc(NC(=O)C2CCC2)s1)C(C)C	-	-	-102.3	-
O=C(Nc1ccccc1N1CCCC1)c1cc2ccccc2o1	?	28µM	-	-
CC(Oc1cc(Cl)ccc1Cl)C(=O)N/N=C\c1ccnn1C (centres undefined)	-	-	-109	-
CCC(=O)Nc1cccc(Br)c1	-	-	-116	-
COc1ccc(C(=O)Nc2cc(C(=O)c3ccccc3)c(C)oc2=O)cc1	-	20µM	-	-
CCOC(=O)Cn1c(=O)n(Cc2ccco2)c(=O)c2ccc(C(=O)NC3CCCC3)cc21	-	7.94µM	-	-
CCOC(=O)c1cccc(NC(=O)CSc2nnnn2C)c1	-	-	?	-
O=C(Oc1ccccc1)c1cc2ccccc2o1	-	-	-	-
CN1Cc2c(C(=O)OC(C)(C)C)ncn2-c2ccsc2C1=O	-	11µM	.	-
CC(C)c1ccc(S(=O)(=O)/N=C2/C=CC(=O)c3ccccc32)cc1	-	25µM	.	.
COc1ccc(OCc2cc(C(=O)O)c(C)o2)cc1	-	-	.	.
CC(C)(C)OC(=O)N1CCC(C(=O)N2CCOCC2)CC1	-	-	-	-
CCOC(=O)c1ccc(NC(=O)c2ccccc2N(C)S(=O)(=O)c2ccccc2)cc1	-	?	-	-
CCOC(=O)c1cc(-c2ccc(C)o2)nn1CCC#N	-	?	-	-
SMILES	KDM4E inh	ALDH1A1 block	PNC inhibitor	HPGD block
Cc1cc(-c2ccccc2C(=O)Nc2ccccc2O)on1	-	.	.	.
CCCCCC(=O)N1CCCCC1	-	-	.	.
O=C(NCC1CCCO1)C(c1cccs1)N(Cc1cccs1)C(=O)Cn1nnc(-c2cccs2)n1 (centres undefined)	-	8.9µM	-	-
CCN1CCN(CCOc2cccc(Cl)c2Cl)CC1	-	8.9µM	.	.
COc1ccc(-n2c(-c3ccccc3)cc3c2CCCC3=O)cc1	-	16µM	-	?
Cn1ccc2cc3c(cc21)CCN3C(=O)Nc1cccnc1	35µM!	-	.	-
CCOc1ccc(S(=O)(=O)N(C(=O)c2ccco2)c2cc3sc(=O)oc3c3ccccc23)cc1	15.8µM	?	-	-
O=C(CCl)N1c2ccccc2OCC1c1ccccc1 (centres undefined)	-	-	?	32µM
CCN1CCN(CCCN(Cc2cccs2)C(=S)Nc2ccccc2C)CC1	-	-	.	.
CCc1cc(CNC(=O)CCc2nnc(CCCc3ccccc3)o2)on1	-	-	.	.
COc1ccc(C(=O)C2CCCN(C(=O)c3noc4c3CCCC4)C2)c(C)c1 (centres undefined)	?	5.01µM	.	.
